This is a sample that favours compounds with a hit; in the whole collection about 1.4% have one here.
F508del corr = CFTR F508del correction in bronchial cells | activity (quench increase), % at 7.58 µM | 350,000 compounds, 0.36% hits | CFBE cells, YFP halide quenching; stimulated with forskolin plus potentiator P3; % fluorescence drop versus neutral controls | AID 720511;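 active means mean added fluorescence quench of at least 8% versus neutral control, with both replicates also reaching 8%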;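 further: cells transiently co-express mutant CFTR-F508del with the halide-sensitive YFP; corrector assay measuring rescue of mutant channel to the surface after 24 h compound exposure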
ARNT-TACC3 inh = disrupts binding between human ARNT and TACC3; AlphaScreen His-ARNT PAS-B/GST-TACC3 binding, luminescence; TACC3 fragment carries E629A point mutation; inhibition, % at 9.99 µM; 390,000 compounds, 0.66% hits;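 active means mean inhibition of replicates at least 50% and at least half of replicates each reaching 50%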;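 further: 0% = complete ARNT plus TACC3 wells and 100% = ARNT alone without TACC3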
Statin myotox sup = suppressors of simvastatin-induced myotoxicity in C2C12 myotubes. ATP luminescence, 48 h; scaled: DMSO 0, geranylgeraniol control 100. rescue of ATP level, % at 7.49 µM. 330,000 compounds, 0.78% hits. AID 602340;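 active means mean ATP rescue above about 67%, or every replicate alone reaching that limit, limit read from the data, passing the limit was not always enough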;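 further: myotubes were challenged with 10 µM simvastatin during compound exposure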
PglD inh = inhibitors of Campylobacter jejuni PglD acetyltransferase; purified PglD enzyme, DTNB colorimetric CoA detection; inhibition, % at 12.5 µM; 360,000 compounds, 0.098% hits; in the data active means inhibition above about 16%, passing the limit was not always enough
ARNT Alpha ctr-1 = AlphaScreen artifact in ARNT/TACC3 counter-screen; His-ARNT PASB-GST AlphaScreen artifact counter-screen, luminescence; 1,200 compounds, 50% hits; AC50, µM (highest dose often 68 µM), for inactives: at the top dose activity change, negative = signal decrease; shares compounds with ARNT-TACC3 inh;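 active means every separate test run was called active for a drop in luminescence, with AC50 within twice the top valid dose, actives reach about 71 µM in these data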
ARNT Alpha ctr-2 = AlphaScreen artifact flagged for ARNT-TACC3 inhibitors. Dual-tagged His-ARNT PASB-GST AlphaScreen artifact counter-screen. AC50, µM. shares compounds with ARNT-TACC3 inh. 45 compounds, 70% hits;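 active means luminescence drop, with half-maximal potency fitted within twice the sample's top valid dose, cut at about 70 µM in these data; inactive means the rest, including signal moving the wrong way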
Active calls of the source: *; nt = no result shown; + = active, no number; [ ] = another dose, or the depositor's remark.

SMILES	F508del corr	ARNT-TACC3 inh	Statin myotox sup	PglD inh	ARNT Alpha ctr-1	others
C[C@H](CO)N1C[C@H](C)[C@@H](CN(C)S(C)(=O)=O)Oc2cc(C#CC3CCCC3)ccc2S1(=O)=O	1	-7	3	0	nt
COc1ccc2c3c(n(C)c2c1)[C@@H](CO)N(C)CC31CN(S(=O)(=O)c2cn(C)cn2)C1	-2	nt	nt	nt	nt
C[C@@H]1CN([C@@H](C)CO)S(=O)(=O)c2ccc(-c3ccncc3)cc2O[C@H]1CN(C)C(=O)c1ccc2c(c1)OCO2	-4	2	-8	1	nt
Clc1ccc(SCc2cc(N3CCOCC3)nc(-c3ccccn3)n2)cc1	8.1*	60*	nt	nt	-14%
COc1ccc(-c2cc(C)no2)cc1S(=O)(=O)N(C)c1cccc(C)c1	-2	-11	2	-2	nt
Cc1c(CCC(=O)O)c(=O)oc2c(C)c3occ(-c4ccc(Cl)cc4)c3cc12	5	56*	15	-1	62µM*
O=C(C1CCCC1)N1C[C@@H]2[C@H](c3ccccc31)[C@H](CO)N2C(=O)Cc1ccccn1	-1	51*	10	16	-12%[42 µM]
Cc1ccc(C)c(CSc2ccc3nnc(-c4ccccn4)n3n2)c1	-5	55*	-9	-3	-11%
CC(=O)N1[C@@H]2Cn3c(ccc(C4=CCCC4)c3=O)[C@H]1[C@@H](C(=O)NC1CCCC1)[C@@H]2CO	0	nt	nt	nt	nt
Cc1nc2nc3c(c(=O)n2[nH]1)CCC3	nt	2	nt	nt	nt
COc1ccc(S(=O)(=O)Nc2cccc3c2O[C@H](CN(C)S(C)(=O)=O)[C@H](C)CN([C@@H](C)CO)C3=O)cc1	-2	-2	nt	2	nt
O=C(C[C@@H]1CC[C@@H]2[C@H](COC[C@H](O)CN2C(=O)Nc2ccc(Cl)c(Cl)c2)O1)NC1CCC1	-1	-4	-4	2	nt
Cc1ccc(CNc2nc(-c3ccccn3)nnc2-c2ccccc2)cc1	nt	nt	nt	nt	1.5µM*
C[C@@H]1CN([C@@H](C)CO)C(=O)Cc2cc(NC(=O)C3CCCCC3)ccc2O[C@@H]1CN(C)Cc1ccc(Cl)c(Cl)c1	5	nt	23	2	nt
COc1ccccc1CNC(=O)CSc1ccc(-c2ccccn2)nn1	-1	73*	nt	nt	59µM*
O=C(COC(=O)c1ccc([N+](=O)[O-])s1)NCCc1ccccc1	nt	50*	3	4	-19%
O=C(N/N=C/c1ccc2c(c1)OCO2)c1cc(-c2ccc(F)cc2)nc2ccccc12	1	-3	nt	-2	nt
COc1ccc2c3c(n(C)c2c1)[C@H](CO)N(C(=O)Nc1ccc(F)cc1)CC31CN(Cc2cccc(F)c2)C1	3	nt	nt	nt	nt
O=[N+]([O-])c1cccc(/C=N/Nc2nc(NCc3ccccc3)nc(N3CCOCC3)n2)c1O	4	59*	nt	nt	14µM*
CC(=O)C(C(c1ccccc1)N1CCOCC1)N1CCOCC1 (configuration not stated)	-1	-4	-2	1	nt
COCC#Cc1ccc2c(c1)O[C@H](CN(C)Cc1ccc(F)cc1)[C@@H](C)CN([C@@H](C)CO)S2(=O)=O	-6	-14	-30	-1	nt
O=C(CN1C(=O)/C(=C\c2cccs2)SC1=S)Nc1cccc(C(=O)O)c1	-1	57*	nt	-10	-10%
CCc1nc2c(c(=O)[nH]1)C1(CCCC1)Cc1ccccc1-2	nt	-2	-32	4	nt
O=C(C[C@@H]1C[C@H]2c3cc(NC(=O)NC4CCCC4)ccc3O[C@H]2[C@@H](CO)O1)NCc1ccccn1	1	nt	nt	nt	nt
C[C@@H]1CN([C@H](C)CO)C(=O)Cc2cc(NC(=O)Nc3ccc4c(c3)OCO4)ccc2O[C@H]1CN(C)Cc1ccc2c(c1)OCO2	1	-5	-6	4	nt
SMILES	F508del corr	ARNT-TACC3 inh	Statin myotox sup	PglD inh	ARNT Alpha ctr-1	others
O=C(N/N=C/c1ccccc1O)C1SCCCS1	-4	56*	nt	nt	-28%
Cc1ccc(/C=N/Nc2cn[nH]c(=O)n2)o1	2	57*	nt	nt	-11%
O=C(C1=C(O)C(=O)N(CCN2CCOCC2)C1c1ccc(F)cc1)c1cc2ccccc2o1 (configuration not stated)	0	0	20	0	nt
Cc1ccc(CNc2nc(-c3ccccn3)nnc2-c2ccccc2)cc1C	nt	nt	nt	nt	2.8µM*
Cc1cc(C)c(S(=O)(=O)N2CCOC2CNC(=O)C(=O)NCCCn2ccnc2)c(C)c1 (configuration not stated)	1	63*	nt	nt	42µM*
CC(C)NC(=O)N(C)C[C@H]1Oc2ccc(N(C)C)cc2CC(=O)N([C@H](C)CO)C[C@@H]1C	3	4	31	-3	nt
O=C(CSc1ccc(-c2ccccn2)nn1)Nc1nccs1	0	61*	nt	nt	60µM*	ARNT Alpha ctr-2=4.7*
COc1ccc(-c2cc(OC)c3ccccc3n2)cc1	nt	-13	nt	-8	nt
CC(=O)N(C)C1=C(O)c2ccccc2C(=O)C1=O	nt	11*	-1	-5	5%
COc1ccc(NC(=O)Nc2ccc3c(c2)C(=O)N([C@@H](C)CO)C[C@@H](C)[C@H](CN(C)S(=O)(=O)c2cn(C)cn2)OCCCC[C@@H](C)O3)cc1	-1	1	nt	3	nt
O=c1oc2ccccc2c(O)c1C=NCc1ccccn1	nt	58*	nt	-4	1%
O=C(NCC1CC1)c1cc(-c2ccccc2)on1	nt	nt	nt	nt	1%[38 µM]
Cn1nnnc1SCC(=O)N1CCCc2ccccc21	nt	5	-11	7	nt
COc1ccccc1Nc1cc2cc(Br)ccc2c(=O)[nH]1	2	55*	-26	-2	-26%
Cc1[nH]c(=O)[nH]c(=O)c1/C=N/NC(=O)[C@H](C)NC(=O)OC(C)(C)C	nt	54*	-6	5	-4%
CCCN1[C@@H]2c3ccc(-c4cccnc4)c(=O)n3C[C@@H]2[C@@H](CO)[C@@H]1C(=O)NCCN1CCCC1	-3	nt	-10	1	nt
CC(=O)Nc1cccc(NC(C)=O)n1	nt	-1	nt	-2	nt
O=c1oc2c3c4c(cc2s1)CCCN4CCC3	nt	+	-4	-4	44µM*
C[C@@H]1CN([C@@H](C)CO)S(=O)(=O)c2ccc(-c3ccccc3F)cc2O[C@H]1CN(C)Cc1ccncc1	2	10	-73	1	nt
OCc1ccccc1-c1ccc2nncn2c1	-1	nt	10	8	nt
COC(=O)C1=COC(C)C2CN3CCc4c([nH]c5cc(OC)c(OC)cc45)C3CC12 (configuration not stated)	-2	63*	-1	-2	71µM*
N#CCC(=O)N/N=C\c1ccccc1OC/C=C/c1ccccc1	0	64*	-8	-4	55µM*
CN1CCN(C2CCN(Cc3ccc(O)c4ncccc34)CC2)CC1	-3	65*	5	-4	14µM*
O=C(NC[C@@H]1[C@H](c2ccccc2)[C@H](CO)N1Cc1ccccn1)C1CCC1	1	60*	5	-3	-22%[42 µM]

Screens deposited in PubChem BioAssay by Broad Institute.
